Bioassay records (PubChem)
NLRP3 yeast inh – inhibitors of NALP3 inflammasome in yeast. Yeast reconstituted NLRP3/ASC/caspase-1, beta-gal luminescence, 24 h. inhibition, % at 10 µM. 330,000 compounds, 0.39% hits. AID 2825;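 active = inhibition of 50% or more; inactive = inhibition below 50%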
NALP1 yeast inh – inhibitors of NALP1 inflammasome in yeast. S. cerevisiae NALP1/ASC/caspase-1 growth, X-gal OD620, 72 h. inhibition, % at 10 µM. 280,000 compounds, 0.61% hits. AID 2071; in the data active = inhibition mostly above about 24%, no sharp cut-off; inactive = mostly below about 32%
tim23-1 inh – tim23-1 yeast growth inhibition | S. cerevisiae tim23-1 growth, BacTiter-Glo luminescence, 24 h | inhibition, % at 20 µM | 330,000 compounds, 1.3% hits;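 active = growth inhibition of the mutant yeast at or above 50%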;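 also: temperature-sensitive mutant grown at 25 °C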
TIM10 inh – growth inhibitors of TIM10 yeast strain. S. cerevisiae TIM10 strain growth, BacTiter-Glo luminescence, 24 h. 330,000 compounds, 1.4% hits. AID 463195. inhibition, % at 10 µM;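 active = inhibition of 40% or more at the single tested concentration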;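 also: wild-type TIM10 isogenic control strain grown at permissive 25 °C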
tim10-1 inh – inhibits growth of tim10-1 mutant yeast; 330,000 compounds, 2.2% hits; AID 463190; S. cerevisiae tim10-1 ts strain growth, BacTiter-Glo, 24 h; inhibition, % at 20 µM;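 active = inhibition of at least 40%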;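 also: mutant grown at 25 °C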
tim10-1 conf – tim10-1 yeast growth inhibition, confirmed; shares compounds with tim10-1 inh; 7,400 compounds, 56% hits; S. cerevisiae tim10-1 ts strain growth, BacTiter-Glo, 24 h; AID 463213; inhibition, % at 20 µM;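 active = inhibition of yeast growth at or above a set limit in either of two repeat tests at 20 µM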;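 also: tim10-1 mutant grown at permissive 25 °C to find synthetic lethal compounds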
Each line names hits and unclear results; the compound was inactive in the other large screens (follow-up assays come after a bar, where shown). Only some compounds are listed: those with a hit (about 4% of all), similar ones and a draw of the others.

Cc1cc(NC2CCCCC2)nc(-c2ccccc2O)n1	none
CCOc1ccc(C(c2c(C)[nH][nH]c2=O)c2c(C)[nH][nH]c2=O)cc1OC	tim10-1 inh 42 | tim10-1 conf inactive
CCOC(=O)/C(C#N)=C/c1c(N2CCN(c3ccccc3)CC2)nc2ccccn2c1=O	tim10-1 inh 44 | tim10-1 conf inactive
Cc1c(C(=O)N2CCC(C)CC2)oc2ccc3c(c12)C(O)CC1(CCCCC1)O3 (stereo not given)	tim10-1 inh 49 | tim10-1 conf inactive
CCOC(=O)Cn1cc(/C=C/[N+](=O)[O-])c2ccccc21	none
CCCCCCc1ccc(N2C[C@H](Cc3ccccc3)[C@@H](CC(=O)Nc3ccccc3)C2=O)cc1	none
COc1ccccc1CNC(=O)c1c(N)n(CCCN2CCOCC2)c2nc3ccccc3nc12	none (no result: NLRP3 yeast inh, tim23-1 inh, TIM10 inh, tim10-1 inh)
COc1ccccc1C1=Nn2c(nnc2C2CCCCC2)SC1	tim10-1 inh 44 | tim10-1 conf inactive
Cc1cccc(C)c1OC(=O)CCN1C(=O)C2C3C=CC(C4CC34)C2C1=O (stereo not given)	tim10-1 inh 41 | tim10-1 conf inactive
Cc1csc(NC(=O)c2ccc(C)c(S(=O)(=O)N3CCOCC3)c2)n1	tim10-1 inh 41 | tim10-1 conf inactive
CCC1CSC(Nc2ccc(C(=O)/C=C/c3ccc(Oc4ccccc4)cc3)cc2)=N1 (stereo not given)	none
CCN(CC)C(=O)Cn1ncc2c1-c1ccccc1OC2	none
C/C(=N\NC(=S)Nc1c(C)cccc1C)c1cc2ccccc2o1	tim10-1 inh 42 | tim10-1 conf inactive
Cc1sc2ncnc(N3CCC(C)CC3)c2c1C	none
Cn1cc(CN2C[C@H]3CC[C@H]2C3)c(-c2ccccc2F)n1	none
O=C(c1ccco1)N1N=C(c2cccs2)CC1c1ccco1 (stereo not given)	tim10-1 inh 41 | tim10-1 conf inactive
Cc1ccc(S(=O)(=O)N(C)CC(=O)O/N=C(\N)c2cccc(Br)c2)cc1	tim10-1 inh 50 | tim10-1 conf 52
COc1ccccc1NC(=O)C1CCN(S(=O)(=O)c2ccc3c(c2)NC(=O)CO3)CC1	none
O=C(/C=C/c1ccc(Cl)cc1Cl)OCC(=O)N1CCCC1	none (no result: NALP1 yeast inh)
Cc1cccc(C)c1OCC(=O)N(Cc1ccc(Cl)cc1)C1CCS(=O)(=O)C1 (stereo not given)	tim10-1 inh 40 | tim10-1 conf inactive
O=C(c1ccco1)N1CCN=C1SCc1ccccc1F	tim10-1 inh 44 | tim10-1 conf inactive
CCCOc1ccc(C(=O)NNC(=S)NC(=O)c2cc(-c3ccc(Cl)cc3)nc3ccccc23)cc1	tim10-1 inh 46 | tim10-1 conf 36
O=C(CC1C(=O)N(c2ccccc2)C(=S)N1c1ccccc1)c1ccc(Br)cc1 (stereo not given)	none
CCN(CC)C(=O)c1sc(NC(=O)Cc2ccccc2)c(C#N)c1C	none
S=C(Nc1nc2c(s1)CCCC2)NC1CC1	tim10-1 inh 41 | tim10-1 conf inactive
CCn1c(CN2CCN(c3ccc(Cl)cc3)CC2)nc2ccccc21	tim10-1 inh 52 | tim10-1 conf 34
COc1cc(C#N)ccc1OCC(=O)N1CCc2ccccc2C1	none
COc1cccc(-c2nn3c(-c4ccccn4)nnc3s2)c1	tim10-1 inh 58 | tim10-1 conf 54
O=[N+]([O-])c1ccc(N2CCc3ccccc3C2)cc1	tim10-1 inh 55 | tim10-1 conf 43
CN1CCN(S(=O)(=O)c2ccc(Br)c3nsnc23)CC1	tim10-1 inh 46 | tim10-1 conf inactive
CCCn1c2c(c(O)c(C(=O)Nc3nccs3)c1=O)CCCC2	none
COc1ccc(C2NC(=S)NC3=C2CCc2cc(OC)ccc23)cc1 (stereo not given)	tim10-1 inh 54 | tim10-1 conf 40
OCCCNc1nc(-c2ccccc2)c2cc(Br)ccc2n1	tim10-1 inh 48 | tim10-1 conf 36
COc1ccc(C(=O)OCCN2CCN(C3=NS(=O)(=O)c4ccccc43)CC2)cc1OC	none
Cc1cccc(N2C(=O)C(O)=C(C(=O)c3cccs3)C2c2ccc(Cl)cc2)n1 (stereo not given)	none
CCOC(=O)CSc1cc(C)c(C#N)c2nc3ccccc3n12	tim10-1 inh 41 | tim10-1 conf inactive
O=C(Nc1cccc(-c2cccc(F)c2)c1)C1CCN(Cc2ccc(CO)o2)CC1	none
COc1ccc(CC(=O)N/N=C/c2ccc(Cl)s2)cc1OC	tim10-1 inh 50 | tim10-1 conf inactive
COc1ccccc1NC(=O)c1ccc(COc2ccccc2Br)o1	none
COc1cccc(N=C2CC(C)(C)CC(=O)/C2=C(/O)c2ccccc2)c1	tim10-1 inh 43 | tim10-1 conf inactive
CCOC(=O)c1ccc(S(=O)(=O)Nc2cc(C(=O)O)ccc2Cl)cc1	none
S=c1[nH]nc(COc2ccccc2)n1/N=C/c1ccccc1Br	none
COC(C(=O)N/N=C/c1ccc(OCC(=O)N2CCOCC2)cc1)c1ccccc1 (stereo not given)	none
COc1cccc(Nc2cc(N3CCOCC3)c3nonc3c2[N+](=O)[O-])c1	none
COc1ccc(/C=C/C(=O)c2ccc(O)cc2)cc1CN1CCOCC1	none
O=C(CSc1nc2ccccc2c(=O)[nH]1)Nc1ccccc1C(F)(F)F	none
C/C(=N\NC(=S)Nc1c(C)cccc1C)c1ccc(O)cc1	none
CC(NC(=O)c1ccccc1Cl)c1ccc(-n2ccnc2)cc1 (stereo not given)	none
Cc1cccc(N(C(=O)c2ccco2)C(C(=O)NC2CCCC2)c2ccco2)c1C (stereo not given)	none
CCN/N=C(\Cc1nc2ccccc2[nH]1)c1ccccc1	none
CCOc1ccc2nc(Cl)c(/C=C/C(=O)c3ccco3)cc2c1	none
N#C/C(=C\c1cc2ccccc2nc1N1CCOCC1)C(=O)Nc1ccc(N2CCOCC2)cc1	none
Cc1c(Cl)cccc1NC(=O)c1nc(C)n(-c2cc(OC(C)C)c(Cl)cc2Cl)n1	tim10-1 inh 43 | tim10-1 conf inactive
COc1cccc(/C=C2\N=C(C3CCCCC3)OC2=O)c1OC	tim10-1 inh 47 | tim10-1 conf 33
Nc1c(-c2ccccc2)cnn1-c1ccccc1	none
O=C1N=C(c2ccccc2)S/C1=C\c1cccs1	none
COC(=O)c1ccsc1NC(=O)CCS(=O)(=O)c1ccc(Cl)cc1	tim10-1 inh 56.2 (no result: NALP1 yeast inh) | tim10-1 conf 59.1
Cc1ccc(N=C2C(=O)Nc3ccc(Br)cc32)cc1	tim10-1 inh 48 | tim10-1 conf inactive
COc1cccc(NC(=S)NC(=O)c2cncc(Br)c2)c1	tim10-1 inh 46.7 (no result: NALP1 yeast inh) | tim10-1 conf inactive
COc1ccc(O)c(-c2cc(-c3ccccc3[N+](=O)[O-])[nH]n2)c1	none
